Screening data (PubChem)
The list is not random: actives were taken first. Their share in the collection is about 3.3%.
UBC9 SUMO inh – SUMOylation inhibition. P63279. HTRF SUMOylation assay, SAE1/SAE2 + UBC9, in vitro. inhibition, % at 35 µM. 0.36% of 290,000 active; in the data active = inhibition above about 50%, passing the limit was not always enough
Target sequence (P63279 whole entry, looked up): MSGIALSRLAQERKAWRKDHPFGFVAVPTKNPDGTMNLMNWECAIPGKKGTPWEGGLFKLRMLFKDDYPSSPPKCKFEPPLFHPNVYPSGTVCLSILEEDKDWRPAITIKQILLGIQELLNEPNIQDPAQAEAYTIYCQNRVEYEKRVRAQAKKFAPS
NR3A LBD binder – modulators (binders) of human NR3A ligand-binding domain; NR3A LBD differential scanning fluorimetry, Tm shift; 0% = protein alone, 100% = glycine-bound protein; Tm shift relative to glycine control, % at 25 µM; 2.5% of 340,000 active;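 active = melting temperature shift of at least 10% of the positive control shift, at one fixed dose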
UBC13 polyUb – blocks human UBC13 polyubiquitin chain formation; P61088; TR-FRET; inhibition, % at 20 µM; 0.47% of 330,000 active; in the data active = inhibition above about 45%, passing the limit was not always enough
Target sequence (P61088 whole entry, looked up): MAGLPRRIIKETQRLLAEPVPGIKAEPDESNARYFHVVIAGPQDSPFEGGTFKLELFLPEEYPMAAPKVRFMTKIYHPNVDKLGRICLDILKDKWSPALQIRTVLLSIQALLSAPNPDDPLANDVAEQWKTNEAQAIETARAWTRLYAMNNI
sPLA2-III inh – Blocks human group III sPLA2 activity; Q9NZ20; QFRET BODIPY PC-A2 liposome hydrolysis, fluorescence; inhibition, % at 12.2 µM; 0.56% of 370,000 active; AID 743126;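 active = inhibition above mean plus 3 SD of compounds lying within the high and low control bounds, cut at about 19% in these data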
Each line names hits and unclear results; the compound was inactive in the other large screens.

CC(=O)c1c(C)oc2c1cc(NS(=O)(=O)c1ccc(C(=O)O)cc1)c1ccccc12	none
CC[C@H](CCC(=O)N(c1ccccc1)c1ccccc1)c1ccc(C)cc1	none (no result: UBC9 SUMO inh, NR3A LBD binder, UBC13 polyUb)
C[C@@H]1OC(c2ccccc2)N(C)[C@H]2C[C@H]3c4[nH]c5cccc(-c6ccccc6)c5c4CCN3C[C@@H]12 (some centres not stated)	none (no result: UBC9 SUMO inh, NR3A LBD binder, UBC13 polyUb)
CCc1ccc(S(=O)(=O)ON2C(=O)c3ccccc3C2=O)cc1	NR3A LBD binder 16
COc1cc(OC)c2c(O)c3c(=O)cc(C)oc3c(-c3c(OC)cc4cc5c(c(O)c4c3O)C(=O)CC(C)(O)O5)c2c1 (configuration not stated)	none (no result: UBC9 SUMO inh, NR3A LBD binder, UBC13 polyUb)
COc1ccc(NC(=S)NC(NC(=O)c2cccc(C)c2)C(Cl)(Cl)Cl)c([N+](=O)[O-])c1 (configuration not stated)	NR3A LBD binder 10
COc1ccc(Nc2nnc(SC(C(=O)Nc3ccc(OC)c(Cl)c3)c3ccccc3)s2)cc1 (configuration not stated)	NR3A LBD binder 25.2
O=C(COC(=O)Cc1c(Cl)cccc1Cl)Nc1ccccc1-c1ccccc1	none
CCCOC(=O)c1ccc(Oc2cn[nH]c2-c2ccc(OC)cc2O)cc1	NR3A LBD binder 17
CCCCCSc1nc(N2CCOCC2)c2c(c1C#N)CC(C)(C)OC2	NR3A LBD binder 23
CC(NS(=O)(=O)c1ccc(OCC(=O)Nc2cccc([N+](=O)[O-])c2)cc1)c1ccccc1 (configuration not stated)	NR3A LBD binder 19.0 (no result: UBC13 polyUb)
O=C(/C=C/c1ccco1)NC(=S)Nc1ccc(N2CCCC2)cc1	UBC9 SUMO inh 60
COC(=O)[C@H](C(C)C)N1Cc2nnn(Cc3ccc(C)cc3)c2-c2cc(F)ccc2S1(=O)=O	none (no result: UBC9 SUMO inh, NR3A LBD binder, UBC13 polyUb)
COc1ccc(Oc2c(Cl)cnn(-c3cc(C)cc(C)c3)c2=O)cc1	none (no result: UBC9 SUMO inh, NR3A LBD binder, UBC13 polyUb)
CCCCNC(=O)C[C@H]1C[C@@]2(C(=O)OC)C(=C[C@H](COCc3ccccc3)O[C@@H]2C)N(Cc2cccc3ccccc23)C1=O	none (no result: UBC9 SUMO inh, NR3A LBD binder, UBC13 polyUb)
Cc1csc(SCC(=O)Nc2nc(-c3ccccc3)cs2)n1	none
CC(Oc1ccccc1)C(=O)NNC(=O)c1ccccn1 (configuration not stated)	none
COc1cccc(C(=O)/C=C/Nc2ccc(S(=O)(=O)Nc3ccc(C(C)=O)cc3)cc2)c1	NR3A LBD binder 24
Cc1ccc(S(=O)(=O)Nc2ccc(Nc3ccccc3)cc2)cc1	NR3A LBD binder 24
Cc1occc1C(=O)N/N=C/c1c[nH]c2ccccc12	NR3A LBD binder 12.7 (no result: sPLA2-III inh)
c1ccc(N/N=C(\Cc2ncc[nH]2)c2ccccc2)cc1	none
CCC(C)NC(=O)CSc1ccc(Cl)cc1 (configuration not stated)	none
COC(=O)[C@]12C[C@H](CC(=O)NCCCCc3ccccc3)C(=O)N(Cc3cccc4ccccc34)C1=C[C@H](C(C)(C)C)O[C@@H]2C	none (no result: UBC9 SUMO inh, NR3A LBD binder, UBC13 polyUb)
O=C(O)C1Nc2c(O)cccc2C2C=CCC12 (configuration not stated)	UBC9 SUMO inh 97.0, UBC13 polyUb inconclusive
Cc1cc([N+](=O)[O-])ccc1Nc1nc2ccccc2n2cnnc12	NR3A LBD binder 37.2
COC(=O)C1CN(Cc2ccc(Cl)cc2)CCS(=O)(=O)N1Cc1cn(Cc2ccc(F)cc2)nn1 (configuration not stated)	none (no result: UBC9 SUMO inh, NR3A LBD binder, UBC13 polyUb)
Cc1cc([N+](=O)[O-])ccc1-c1ccc(C2Nc3ccccc3C(=O)N2O)o1 (configuration not stated)	NR3A LBD binder 30
N#Cc1c(C(F)(F)F)cc(-c2ccco2)nc1SCc1ccncc1	none
CC(=O)c1cc(-c2cccc(C(C)C)c2)c(=O)n2c1CCC2	none (no result: UBC9 SUMO inh, NR3A LBD binder, UBC13 polyUb)
Cc1ccc(-n2c(=O)c3sccc3n(Cc3cc(=O)n4cc(Cl)ccc4n3)c2=O)cc1F	NR3A LBD binder 14.8
Cc1ccc(N=C2NC(=O)/C(=C/c3cn(C)c4ccccc34)S2)cc1C	NR3A LBD binder 32.2 (no result: UBC13 polyUb)
Cc1cc(/C(N)=N/OC(=O)Nc2cccc(C(F)(F)F)c2)no1	none
COc1cc(NC(=S)NC(C)=O)ccc1NC(=O)C(C)C	NR3A LBD binder 11
Cc1ccc(S(=O)(=O)n2ccc(-c3c(-c4ccccc4)noc3C)n2)cc1	none (no result: UBC9 SUMO inh, NR3A LBD binder, UBC13 polyUb)
CCOc1ccccc1N1CCN(C(=S)Nc2ccc(S(=O)(=O)Nc3ncccn3)cc2)CC1	NR3A LBD binder 10
Cc1ccc(S(=O)(=O)N(Cc2ccccc2)Cc2ccco2)cc1	none
CC(CCc1ccccc1)NC(=O)COc1ccc(S(=O)(=O)N2CCOCC2)cc1[N+](=O)[O-] (configuration not stated)	NR3A LBD binder 12.7
CCOC(=O)COn1c(-c2cccc(Cl)c2)nc2ccc([N+](=O)[O-])cc21	none
N#Cc1nc(-c2ccccc2)oc1NCCCn1ccnc1	none
CCCC(=O)NC(c1ccc(OC)c(OC)c1)c1cc(Cl)c2cccnc2c1O (configuration not stated)	none
O=C(NCc1ccc2c(c1)OCO2)C(=O)NCC1OCCCN1S(=O)(=O)c1cc(F)ccc1F (configuration not stated)	NR3A LBD binder 12.6
CCOC(=O)[C@]12CCCC3=C1N(CCC3)C(=O)[C@@H](CC(=O)NCc1ccccc1)C2	none (no result: UBC9 SUMO inh, NR3A LBD binder, UBC13 polyUb)
COc1ccccc1C1NC(=O)CS1 (configuration not stated)	NR3A LBD binder 14.0
COc1cc(/C=N/NC(=O)c2[nH]nc3c2CCc2ccccc2-3)ccc1O	NR3A LBD binder 29
CC(C)(C)[C@H](NC(=O)c1cc(Cl)cc(Cl)c1)C(=O)N1CCC[C@H]1C(=O)N[C@H](C#N)CC(=O)O	none (no result: UBC9 SUMO inh, NR3A LBD binder, UBC13 polyUb)
Cc1ccc(NC(=S)NCc2ccc3[nH]c4c(c3c2)CCCC4)cc1	NR3A LBD binder 11
CCOC(=O)CSC1=Nc2ccccc2C2=NC(CC(=O)NCc3ccccc3)C(=O)N12 (configuration not stated)	none
CNS(=O)(=O)/C=C/c1ccccc1CCNC(=O)OC(C)(C)C	none (no result: UBC9 SUMO inh, NR3A LBD binder, UBC13 polyUb)
Cc1cc(C(=O)N2CCCC(N3CCN(c4cccc(C(F)(F)F)c4)CC3)C2)no1 (configuration not stated)	NR3A LBD binder 20
CC(=O)CC[C@H]1CC[C@]2(CCCN(C(=O)C3CCCC3)C2)O1	none (no result: UBC9 SUMO inh, NR3A LBD binder, UBC13 polyUb)
COc1ccccc1NC(=O)/C=C/c1cc([N+](=O)[O-])ccc1OC(F)F	none
CCOC(=O)[C@]12CCCCC/C=C\1N(CCc1ccc(Cl)cc1)C(=O)[C@H]2CC(=O)NCCCN1CCCC1=O	none (no result: UBC9 SUMO inh, NR3A LBD binder, UBC13 polyUb)
O=C(CSCc1c(Cl)cccc1Cl)Nc1ccccc1-c1ccccc1	NR3A LBD binder 15 (no result: UBC13 polyUb)
COc1ccc(CC(=O)Nc2c3c(nn2C(C)(C)C)CS(=O)(=O)C3)cc1	NR3A LBD binder 14
CC(=O)Nc1ccc(S(=O)(=O)N2CCOCC2)cc1	none
Cc1ccc(C(=O)N/N=C/c2c(O)ccc3ccccc23)cn1	sPLA2-III inh 30
C=CCNC(=O)NCC1CCN(Cc2ccc(OC)cc2)CC1	none (no result: UBC9 SUMO inh, NR3A LBD binder, UBC13 polyUb)
CCOc1cc(-c2nc(-c3ccc(OC)cc3)no2)cc(OCC)c1OCC	none
NC(=O)c1sc2nc(-c3ccccc3)ccc2c1N	none
Cn1c(C(=O)NCCCN2CCN(c3ccccc3F)CC2)cc2c(=O)[nH]c3ccccc3c21	NR3A LBD binder 17
COC(=O)C1CN(Cc2cn(Cc3ccc(C)cc3)nn2)CCS(=O)(=O)N1Cc1ccccc1 (configuration not stated)	none (no result: UBC9 SUMO inh, NR3A LBD binder, UBC13 polyUb)
O=C(Nc1nc2ccccc2[nH]1)c1ccc(Br)o1	sPLA2-III inh 35
Cc1ccccc1NC(=O)c1oc(=O)c2ccccc2c1-c1ccccc1	none
N/C(=N\OC(=O)c1ccc2ccccc2c1)c1ccc(Br)cc1	NR3A LBD binder 24
Cn1c(C(=O)NCCCN2CCc3ccccc3C2)cc2c(=O)n(C)c3ccccc3c21	UBC13 polyUb 56
COC(=O)c1cc(C)oc1C	none (no result: UBC9 SUMO inh, NR3A LBD binder, UBC13 polyUb)
COc1ccc2c(Cl)c(C(=O)NN)sc2c1	none
